Potency and outcome data for four compounds are collected here from PubChem BioAssay (Tox21).

Experiment [1] can be described thus: qHTS assay to identify small molecule antagonists of the estrogen related receptor (ERR) signaling pathway from Tox21 library - cell viability counter screen (AID 1224834). Further: nearly all actives have a fitted effect of over 30% in size. Summed up:
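Cytotoxicity of test substances is gauged in the same ERR cells used for the antagonist screen, after 17.5 h of compound treatment at 37 C, by CellTiter-Fluor fluorescence measured after 30 min.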
A general note: In qHTS, concentration-response curves come from the screen itself.

Experiment [2] concerns the target Luciferin 4-monooxygenase (Photinus pyralis) (UniProt P08659). Put plainly: qHTS assay to identify small molecule inhibitors of firefly luciferase (AID 1224835). Further: series mostly up to about 120 µM; nearly all actives have a fitted effect of over 25% in size. In outline: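 Inhibition of purified Photinus luciferase is measured by luminescence. Substrate levels (D-luciferin, ATP) sit at their KM values. Each compound is tested in a concentration series.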
Experiment [3] in a line: qHTS assay to identify small molecule agonists of the constitutive androstane receptor (CAR) signaling pathway - cell viability counter screen (AID 1224836). Further: series mostly up to about 92 µM; nearly all actives have a fitted effect of over 45% in size. Summed up:
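Cell viability multiplexed with the CAR agonist screen: CellTiter-Fluor fluorescence after 23 hr at 37 C. HepG2-CYP2B6-hCAR cells got compounds at 15 concentrations with PK11195 at 0.75 uM final.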

A short description of experiment [4]: qHTS assay to identify small molecule antagonists of the constitutive androstane receptor (CAR) signaling pathway - cell viability counter screen (AID 1224837). Further: series mostly up to about 92 µM; nearly all actives have a fitted effect of over 45% in size. Summed up: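 Multiplexed cytotoxicity read-out for the CAR antagonist screen: double-stable HepG2-CYP2B6-hCAR cells co-treated with 50 nM CITCO (final) and compound over 15 concentrations, incubated 23 hr, then assessed by CellTiter-Fluor fluorescence.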

Experiment [5] deals with Nuclear receptor subfamily 1 group I member 3 (Homo sapiens) (UniProt Q14994). Put plainly: qHTS assay to identify small molecule antagonists of the constitutive androstane receptor (CAR) signaling pathway (AID 1224838). Further: nearly all actives have a fitted effect of over 40% in size. In outline: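 Compounds were titrated across 15 concentrations onto HepG2 cells double-stably expressing hCAR and a CYP2B6-2.2kb reporter, together with 50 nM CITCO (final). After 24 h at 37 C, luciferase activity was measured by luminescence.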
Sequence of Nuclear receptor subfamily 1 group I member 3 (Homo sapiens) (Q14994 whole entry, looked up): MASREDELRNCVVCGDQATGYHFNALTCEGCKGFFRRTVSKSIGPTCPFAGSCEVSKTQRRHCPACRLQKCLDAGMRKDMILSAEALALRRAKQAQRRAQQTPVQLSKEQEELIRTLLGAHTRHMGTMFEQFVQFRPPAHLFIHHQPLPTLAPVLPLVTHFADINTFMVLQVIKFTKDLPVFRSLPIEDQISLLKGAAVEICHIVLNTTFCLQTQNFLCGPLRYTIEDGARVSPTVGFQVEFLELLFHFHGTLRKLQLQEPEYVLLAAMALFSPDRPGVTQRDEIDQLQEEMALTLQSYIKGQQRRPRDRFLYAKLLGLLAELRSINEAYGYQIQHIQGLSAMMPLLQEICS

Experiment [6] shares this target. Put plainly: qHTS assay to identify small molecule agonists of the constitutive androstane receptor (CAR) signaling pathway (AID 1224839). Further: nearly all actives have a fitted effect of over 15% in size. Further: potency means the concentration at half of the fitted maximal effect. On activation: series mostly up to about 92 µM. Summed up:
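Luminescent ONE-Glo read-out after 24 hr, 37 C exposure of double-stable HepG2-CYP2B6-hCAR reporter cells to a 15-point compound series, in the presence of 0.75 uM PK11195 (final).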

A short description of experiment [7]: qHTS assay to identify small molecule antagonists of the estrogen related receptor signaling pathway with the pleiotropic PPARgamma coactivator (PGC) from Tox21 10K library - cell viability counter screen (AID 1224840; active means well fitted cell-killing curve with a large enough effect in the repeat runs, not every such curve was filed as active; further: nearly all actives have a fitted effect of over 40% in size). Summed up:
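Step one, plate 2,000 PGC/ERR cells per well; step two, incubate 6 h at 37 C/5% CO2; step three, pin-transfer compounds; step four, incubate 17.5 h; step five, add CellTiter-Fluor and read fluorescence after 30 min.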

In experiment [8] the target is Thyrotropin receptor (Homo sapiens) (UniProt P16473). Put plainly: qHTS assay to identify small molecule agonists of the thyroid stimulating hormone receptor (TSHR) signaling pathway (AID 1224843; calls by dose curve; further: nearly all actives have a fitted effect of over 45% in size). In outline:
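HEK293 cells stably bearing the thyrotropin receptor were plated at 800 cells/well and challenged with compound (30 min, RT). Accumulated cAMP was quantified via cAMP-d2 competing for cryptate-tagged antibody.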

Experiment [9] in a line: qHTS assay to identify small molecule agonists of the hypoxia (HIF-1) signaling pathway - cell viability counter screen (AID 1224844; calls by dose curve; further: nearly all actives have a fitted effect of over 50% in size). In outline: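 Tox21 10K compounds were added to HRE-bla ME-180 cells (0.5% dialyzed FBS) and incubated 17 hrs at 37C; ATP-based CellTiter-Glo luminescence then reported cell viability in the same wells.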
Experiment [10] is described as follows: qHTS assay to identify small molecule agonists of H2AX (AID 1224845; active means well fitted activation curve with a large enough effect in the signal ratio in the repeat runs, not every such curve was filed as active; the % refers to the signal ratio). In outline: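 Phospho-H2AX Ser139 measured by HTRF (ex 320 nm; em 665 and 620 nm) after 24 hr antibody incubation. Compounds, 15 concentrations, 0.76% DMSO, were applied to CHO-K1 cells for 3hr at 37C before lysis.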
Experiment [11] can be described thus: qHTS assay to identify small molecule agonists of the hypoxia (HIF-1) signaling pathway (AID 1224846; active means well fitted activation curve with a large enough effect in the signal ratio in the repeat runs, not every such curve was filed as active; the % refers to the signal ratio). In outline: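 Steps: seed ME-180 HRE-bla cells (2,000/well, 0.5% dialyzed FBS); incubate 5 hrs at 37C; pin-transfer compounds or DMSO; incubate 17 hrs; add LiveBLAzer B/G substrate CCF4-AM; measure reporter activation by FRET.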
The nature of experiment [12]: qHTS RealTime-Glo MT Cell Viability Assay in HepG2 cells - 24 hour (AID 1224867). Further: nearly all actives have a fitted effect of over 50% in size. In outline: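 Compound treatment began 5 h after plating HepG2 cells (600/well) with NanoLuc luciferase and prosubstrate. Plates stayed at 37 C for 40 h; luminescence was captured at six time points, 0 h through 40 h.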
Experiment [13] in a line: qHTS RealTime-Glo MT Cell Viability Assay in HepG2 cells - 40 hour (AID 1224870). Further: nearly all actives have a fitted effect of over 50% in size. Summed up:
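Real-time viability: cells seeded at 600 per well together with NanoLuc and cell-permeant prosubstrate, compounds added after 5 h incubation. Luminescence tracked at 0, 8, 16, 24, 32 and 40 h of exposure.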

Experiment [14] in a line: qHTS assay to identify small molecule agonists of H2AX - cell viability counter screen (AID 1224847; calls by dose curve;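 further: wild-type CHO-K1 cells; top concentration of the series differs between compounds; nearly all actives have a fitted effect of over 30% in size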). In outline:
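Counter-screen for viability: CellTiter-Glo ATP luminescence read after 3 h compound treatment (15-point titration, 0.76% DMSO final) of CHO-K1 cells at 37C, with 30 min room-temperature reagent incubation.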

A short description of experiment [15]: A CellTox Green Cytotoxicity Assay to monitor cytotoxicity in HEK293 cells - 0 hour (AID 1224869). Further: nearly all actives have a fitted effect of over 50% in size. Summed up: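 Cytotoxicity was tracked continuously in HEK293 cells by a DNA-binding dye excluded from viable cells. Compounds were transferred in DMSO 5 h after seeding; fluorescence was recorded at intervals up to 40 h.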
Experiment [16] in a line: qHTS RealTime-Glo MT Cell Viability Assay in HEK293 cells - 32 hour (AID 1224868). Summed up: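 Quantitative high-throughput screen of the Tox21 10K library in HEK293: cells and RealTime-Glo reagents plated together, compound added at 5 h, luminescence monitored through 40 h at 37 C.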

The structures appear in SMILES notation. A number with no mark means an inactive call. Records with an inconclusive call do not appear. Calls of active or inactive are those of the source. Unless noted, the call rests on the fitted dose curve; in most records, active means well fitted curve in the direction sought with a large enough effect in the repeat runs; inconclusive means weak or mixed curves; inactive means no such curve, though single readings can be large; an effect the other way counts as inactive or inconclusive.

Sequence of Luciferin 4-monooxygenase (Photinus pyralis) (P08659 whole entry, looked up): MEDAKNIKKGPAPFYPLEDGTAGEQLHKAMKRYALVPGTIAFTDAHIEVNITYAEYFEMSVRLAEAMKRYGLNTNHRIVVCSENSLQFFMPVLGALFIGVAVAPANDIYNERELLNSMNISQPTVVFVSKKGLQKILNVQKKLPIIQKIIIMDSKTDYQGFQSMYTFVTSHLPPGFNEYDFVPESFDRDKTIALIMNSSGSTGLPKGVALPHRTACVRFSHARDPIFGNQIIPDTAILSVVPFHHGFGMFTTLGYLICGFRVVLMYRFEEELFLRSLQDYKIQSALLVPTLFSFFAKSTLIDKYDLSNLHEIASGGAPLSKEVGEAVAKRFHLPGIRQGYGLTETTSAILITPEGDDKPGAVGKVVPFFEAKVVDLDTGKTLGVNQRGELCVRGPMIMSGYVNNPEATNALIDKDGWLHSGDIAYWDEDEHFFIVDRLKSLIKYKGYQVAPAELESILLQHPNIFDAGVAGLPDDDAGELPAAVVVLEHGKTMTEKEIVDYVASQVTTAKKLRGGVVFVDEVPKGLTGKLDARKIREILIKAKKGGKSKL
Sequence of Thyrotropin receptor (Homo sapiens) (P16473 whole entry, looked up): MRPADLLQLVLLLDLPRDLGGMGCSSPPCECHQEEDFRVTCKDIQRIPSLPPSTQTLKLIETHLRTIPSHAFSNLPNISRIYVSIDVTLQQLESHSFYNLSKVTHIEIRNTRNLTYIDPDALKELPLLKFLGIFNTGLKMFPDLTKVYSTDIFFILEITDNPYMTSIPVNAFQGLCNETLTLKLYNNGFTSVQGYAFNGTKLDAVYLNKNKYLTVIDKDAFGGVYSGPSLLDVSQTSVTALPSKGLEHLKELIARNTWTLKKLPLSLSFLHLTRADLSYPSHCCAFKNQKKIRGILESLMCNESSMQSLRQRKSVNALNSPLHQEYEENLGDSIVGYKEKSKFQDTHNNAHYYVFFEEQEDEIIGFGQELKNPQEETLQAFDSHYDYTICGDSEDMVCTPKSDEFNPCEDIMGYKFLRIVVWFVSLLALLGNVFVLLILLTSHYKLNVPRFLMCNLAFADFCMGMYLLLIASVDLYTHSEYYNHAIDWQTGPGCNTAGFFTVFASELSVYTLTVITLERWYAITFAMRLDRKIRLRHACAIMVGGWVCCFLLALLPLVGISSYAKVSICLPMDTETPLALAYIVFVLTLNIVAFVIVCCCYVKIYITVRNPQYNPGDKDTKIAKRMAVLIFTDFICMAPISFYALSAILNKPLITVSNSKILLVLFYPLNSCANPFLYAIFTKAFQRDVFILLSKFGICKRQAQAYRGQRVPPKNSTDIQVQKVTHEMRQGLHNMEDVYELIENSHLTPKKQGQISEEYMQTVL

`O=C(O)COc1nc(Cl)c(Cl)cc1Cl`: the Potency result in [1], in experiment [2], in [3], in [4], in [5] and in [6] was “inactive” in each case. In addition, the Potency result in experiment [7], in experiment [8], in experiment [9], in [10], in experiment [12] and in [13] was “inactive” each time. In [11], the call was inactive.

`ClCc1ccccc1CCl`: the Potency entry in [1], in experiment [2], in [3], in experiment [4], in experiment [5] and in experiment [6] was “inactive” each time. The Potency result in [7], in experiment [8], in [10], in experiment [14], in [12] and in experiment [15] was “inactive” in each case. Also, the Potency entry in [13] was “inactive”.

In the case of `c1cc[c]([Sb]([c]2ccccc2)[c]2ccccc2)cc1`, the Potency entry in [1], in experiment [2], in experiment [3], in experiment [4], in experiment [8] and in experiment [9] was “inactive” throughout. The Potency entry in experiment [12], in experiment [15] and in [13] was “inactive” in each case. Besides, the Potency was 15.4 µM (active) in experiment [6] and 54.9 µM (active) in experiment [16]. Also, the compound was classed as inactive in experiment [11].

For `Oc1ccccc1Br`, the Potency entry in [1], in [2], in experiment [3], in [4], in experiment [5] and in [6] was “inactive” in each case. For the same compound, the Potency entry in experiment [7], in experiment [9], in experiment [10], in experiment [14], in [12] and in [15] was “inactive” each time. Besides, the Potency result in [13] is “inactive”. The compound was classed as inactive in experiment [11].
